From ChEMBL document CHEMBL3988442, “University of Dundee, Small-Polar-MMV Screening Library” (2021)
For part of these data: Potency and affinity values are given separately.

Key:
Design in all cases: scale not given: direction of the effect not stated beside the values
[1] = biological target: Protein translocase subunit SecA (Escherichia coli (strain K12)) (UniProt P10408); experiment: Assay to Identify E. coli SecA ATPase Inhibitors; format: functional; conditions: 30 µM
[2] = biological target: T1, Ubiquitin-activating enzyme e1, putative (Leishmania donovani (strain BPK282A1)) (UniProt E9BSI1); experiment: Leishmania donovani Ubiquitin Activating Enzyme (LdE1); format: functional; conditions: 30 µM
T1 sequence (whole entry): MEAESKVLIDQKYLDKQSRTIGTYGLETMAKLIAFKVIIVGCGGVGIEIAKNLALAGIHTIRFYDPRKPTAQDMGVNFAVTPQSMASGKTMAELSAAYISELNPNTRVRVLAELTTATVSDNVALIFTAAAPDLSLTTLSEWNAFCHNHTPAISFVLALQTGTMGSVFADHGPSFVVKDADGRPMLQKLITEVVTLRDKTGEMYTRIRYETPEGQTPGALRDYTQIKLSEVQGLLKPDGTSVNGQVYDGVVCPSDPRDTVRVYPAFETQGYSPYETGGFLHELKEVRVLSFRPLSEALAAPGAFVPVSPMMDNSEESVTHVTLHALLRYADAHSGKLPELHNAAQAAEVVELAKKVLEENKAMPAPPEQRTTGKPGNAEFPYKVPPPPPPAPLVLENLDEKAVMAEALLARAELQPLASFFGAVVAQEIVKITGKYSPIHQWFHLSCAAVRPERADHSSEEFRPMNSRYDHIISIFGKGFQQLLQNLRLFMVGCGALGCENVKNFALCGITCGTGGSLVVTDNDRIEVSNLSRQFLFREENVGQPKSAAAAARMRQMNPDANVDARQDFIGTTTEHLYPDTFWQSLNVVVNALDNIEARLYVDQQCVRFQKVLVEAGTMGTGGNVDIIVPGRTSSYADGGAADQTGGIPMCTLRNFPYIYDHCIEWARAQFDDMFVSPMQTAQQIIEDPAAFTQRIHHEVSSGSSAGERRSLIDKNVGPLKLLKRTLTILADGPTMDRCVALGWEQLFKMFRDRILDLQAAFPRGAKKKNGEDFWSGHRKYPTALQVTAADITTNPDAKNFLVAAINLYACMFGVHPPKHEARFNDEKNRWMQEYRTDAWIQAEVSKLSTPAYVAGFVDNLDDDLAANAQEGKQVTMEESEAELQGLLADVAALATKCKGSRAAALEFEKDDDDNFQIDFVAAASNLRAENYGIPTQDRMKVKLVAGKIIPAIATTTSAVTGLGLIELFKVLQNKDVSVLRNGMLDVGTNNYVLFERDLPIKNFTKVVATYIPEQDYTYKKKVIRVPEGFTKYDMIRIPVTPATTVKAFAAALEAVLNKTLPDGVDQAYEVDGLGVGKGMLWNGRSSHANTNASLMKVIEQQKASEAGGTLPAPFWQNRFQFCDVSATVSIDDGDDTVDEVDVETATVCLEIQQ

[3] = biological target: Sialic acid-binding Ig-like lectin 9 (Homo sapiens) (UniProt Q9Y336); experiment: Hs-Siglec9 ALPHAscreen SOP 20170721; conditions: 10 µM
Sequence of Sialic acid-binding Ig-like lectin 9 (Homo sapiens) (Q9Y336 whole entry): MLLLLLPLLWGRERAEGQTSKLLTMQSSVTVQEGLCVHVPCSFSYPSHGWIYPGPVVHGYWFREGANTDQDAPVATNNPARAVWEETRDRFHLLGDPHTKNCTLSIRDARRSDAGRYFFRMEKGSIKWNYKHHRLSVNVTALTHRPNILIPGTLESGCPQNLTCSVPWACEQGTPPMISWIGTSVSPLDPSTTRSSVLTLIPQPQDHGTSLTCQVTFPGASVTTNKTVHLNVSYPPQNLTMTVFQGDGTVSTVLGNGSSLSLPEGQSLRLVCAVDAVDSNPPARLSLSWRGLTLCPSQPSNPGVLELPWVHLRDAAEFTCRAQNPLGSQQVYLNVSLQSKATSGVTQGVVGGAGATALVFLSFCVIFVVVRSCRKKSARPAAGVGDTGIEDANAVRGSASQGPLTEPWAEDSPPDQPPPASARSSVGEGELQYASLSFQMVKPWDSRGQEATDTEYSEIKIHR

Trypanosoma cruzi = experiment: Trypanosoma cruzi phosphomannomutase and mannose-1-phosphate guanylyltransferase assay; format: functional; conditions: 10 µM
[4] = biological target: T2, Arginase-2, mitochondrial (Homo sapiens) (UniProt P78540); experiment: in vitro enzyme assay to detect the production of urea directly proportional to the activity of Arginase II; format: functional; conditions: 33.3 µM; also: in the data most compounds retested in dose-response had high values
T2 sequence (whole entry): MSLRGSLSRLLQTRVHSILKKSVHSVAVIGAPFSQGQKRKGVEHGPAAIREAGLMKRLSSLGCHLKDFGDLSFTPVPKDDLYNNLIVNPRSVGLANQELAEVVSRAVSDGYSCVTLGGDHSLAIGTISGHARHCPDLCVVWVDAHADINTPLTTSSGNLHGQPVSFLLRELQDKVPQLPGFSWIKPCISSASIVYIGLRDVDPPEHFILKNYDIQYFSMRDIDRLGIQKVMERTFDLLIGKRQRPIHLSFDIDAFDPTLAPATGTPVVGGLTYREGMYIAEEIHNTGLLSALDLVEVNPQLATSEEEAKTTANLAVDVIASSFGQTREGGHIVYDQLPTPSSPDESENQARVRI

[5] = biological target: T3, Proteasome subunit beta (Trypanosoma cruzi) (UniProt O96673); experiment: Trypanosoma cruzi proteasome chymotrypsin-like activity (TcProtChymo) assay.; also: in the data most compounds retested in dose-response had high values; format: functional; conditions: 9.37 µM
T3 sequence (whole entry): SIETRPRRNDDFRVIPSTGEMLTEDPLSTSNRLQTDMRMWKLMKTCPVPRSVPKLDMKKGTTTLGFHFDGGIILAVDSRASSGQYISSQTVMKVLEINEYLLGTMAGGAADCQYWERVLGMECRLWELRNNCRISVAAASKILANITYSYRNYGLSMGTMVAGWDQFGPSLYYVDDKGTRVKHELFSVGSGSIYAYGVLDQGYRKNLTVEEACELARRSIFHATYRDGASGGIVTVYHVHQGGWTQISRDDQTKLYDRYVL

Homo sapiens = species on record: Homo sapiens; experiment: To identify inhibition of the IFN signalling (Jak-Stat) pathway via expression of an eGFP reporter gene under the control of an IFN-stimulated response element (ISRE) containing MxA promoter.; format: functional; conditions: 30 µM
[6] = biological target: T4, Tyrosyl-tRNA synthetase, putative (Trypanosoma cruzi (strain CL Brener)) (UniProt Q4DSP6); experiment: Trypanosoma cruzi tyrosyl tRNA synthetase (TcYRS) _High Tyrosine SOP; format: functional; conditions: 30 µM; also: in the data most compounds retested in dose-response had high values
T4 sequence (whole entry): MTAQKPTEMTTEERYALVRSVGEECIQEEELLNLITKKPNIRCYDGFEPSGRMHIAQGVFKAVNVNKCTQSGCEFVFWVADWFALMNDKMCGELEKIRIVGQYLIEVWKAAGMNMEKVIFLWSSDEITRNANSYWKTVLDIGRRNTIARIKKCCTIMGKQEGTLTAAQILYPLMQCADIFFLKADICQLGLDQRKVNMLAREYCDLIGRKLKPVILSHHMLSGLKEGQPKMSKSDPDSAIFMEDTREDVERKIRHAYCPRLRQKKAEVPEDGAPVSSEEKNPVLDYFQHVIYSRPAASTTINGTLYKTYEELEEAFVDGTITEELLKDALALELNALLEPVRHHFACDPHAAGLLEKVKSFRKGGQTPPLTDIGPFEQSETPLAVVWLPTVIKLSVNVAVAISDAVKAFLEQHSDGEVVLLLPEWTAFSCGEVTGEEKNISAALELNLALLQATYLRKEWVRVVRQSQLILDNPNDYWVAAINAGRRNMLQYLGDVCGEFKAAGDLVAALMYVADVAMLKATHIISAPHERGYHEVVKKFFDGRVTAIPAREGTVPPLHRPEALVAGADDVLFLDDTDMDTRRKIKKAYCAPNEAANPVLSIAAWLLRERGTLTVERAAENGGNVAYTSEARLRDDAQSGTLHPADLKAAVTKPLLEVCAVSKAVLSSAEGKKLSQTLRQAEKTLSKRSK

[7] = biological target: T4, Tyrosyl-tRNA synthetase, putative (Trypanosoma cruzi (strain CL Brener)); experiment: Trypanosoma cruzi tyrosyl tRNA synthetase (TcYRS) SOP; format: functional; conditions: 30 µM
[8] = biological target: Chromo domain-containing protein 1 (Saccharomyces cerevisiae (strain ATCC 204508 / S288c) (Baker's yeast)) (UniProt P32657); experiment: ScCHD-1 Enzyme Inhibition Assay; format: functional; conditions: 30 µM; also: in the data most compounds retested in dose-response had high values
Sequence of Chromo domain-containing protein 1 (Saccharomyces cerevisiae (strain ATCC 204508 / S288c) (Baker's yeast)) (P32657 whole entry, the tested form may be a part): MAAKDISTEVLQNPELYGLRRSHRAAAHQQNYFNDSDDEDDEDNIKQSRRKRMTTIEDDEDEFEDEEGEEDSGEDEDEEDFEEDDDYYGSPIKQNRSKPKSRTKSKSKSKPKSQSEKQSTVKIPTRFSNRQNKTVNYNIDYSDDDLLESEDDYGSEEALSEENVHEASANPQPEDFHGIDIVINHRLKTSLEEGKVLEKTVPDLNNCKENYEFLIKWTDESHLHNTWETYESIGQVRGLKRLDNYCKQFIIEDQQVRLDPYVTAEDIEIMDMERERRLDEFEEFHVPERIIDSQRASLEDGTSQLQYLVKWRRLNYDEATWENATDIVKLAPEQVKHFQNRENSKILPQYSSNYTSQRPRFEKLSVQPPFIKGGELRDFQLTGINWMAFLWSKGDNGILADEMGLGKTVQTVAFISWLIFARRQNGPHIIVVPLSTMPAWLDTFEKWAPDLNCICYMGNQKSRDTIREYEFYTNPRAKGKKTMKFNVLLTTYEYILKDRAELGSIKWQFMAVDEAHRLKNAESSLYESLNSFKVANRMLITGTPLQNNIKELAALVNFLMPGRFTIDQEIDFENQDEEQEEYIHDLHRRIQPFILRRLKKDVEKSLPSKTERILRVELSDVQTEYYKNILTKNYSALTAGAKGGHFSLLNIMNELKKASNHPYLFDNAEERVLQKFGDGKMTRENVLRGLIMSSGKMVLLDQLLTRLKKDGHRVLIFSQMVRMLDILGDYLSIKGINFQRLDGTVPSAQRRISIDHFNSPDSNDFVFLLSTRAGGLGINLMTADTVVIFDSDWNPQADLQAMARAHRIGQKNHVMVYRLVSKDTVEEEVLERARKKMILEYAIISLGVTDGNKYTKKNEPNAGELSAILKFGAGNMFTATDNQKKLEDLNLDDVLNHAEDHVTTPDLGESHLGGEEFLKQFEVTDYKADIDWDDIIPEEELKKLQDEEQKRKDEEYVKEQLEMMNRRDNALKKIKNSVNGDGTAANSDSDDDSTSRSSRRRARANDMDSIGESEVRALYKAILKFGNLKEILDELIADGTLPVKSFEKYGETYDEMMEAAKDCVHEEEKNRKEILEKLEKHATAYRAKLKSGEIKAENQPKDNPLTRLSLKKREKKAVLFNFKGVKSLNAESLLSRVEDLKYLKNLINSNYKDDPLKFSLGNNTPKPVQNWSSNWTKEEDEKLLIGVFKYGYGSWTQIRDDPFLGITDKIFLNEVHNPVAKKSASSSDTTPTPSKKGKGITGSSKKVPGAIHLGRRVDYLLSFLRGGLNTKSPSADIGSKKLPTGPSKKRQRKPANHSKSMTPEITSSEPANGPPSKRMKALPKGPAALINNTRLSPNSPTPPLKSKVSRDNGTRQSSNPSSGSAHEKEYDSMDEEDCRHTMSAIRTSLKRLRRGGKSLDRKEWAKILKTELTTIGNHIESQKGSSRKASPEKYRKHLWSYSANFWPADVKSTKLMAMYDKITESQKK

Sequence of Protein translocase subunit SecA (Escherichia coli (strain K12)) (P10408 whole entry): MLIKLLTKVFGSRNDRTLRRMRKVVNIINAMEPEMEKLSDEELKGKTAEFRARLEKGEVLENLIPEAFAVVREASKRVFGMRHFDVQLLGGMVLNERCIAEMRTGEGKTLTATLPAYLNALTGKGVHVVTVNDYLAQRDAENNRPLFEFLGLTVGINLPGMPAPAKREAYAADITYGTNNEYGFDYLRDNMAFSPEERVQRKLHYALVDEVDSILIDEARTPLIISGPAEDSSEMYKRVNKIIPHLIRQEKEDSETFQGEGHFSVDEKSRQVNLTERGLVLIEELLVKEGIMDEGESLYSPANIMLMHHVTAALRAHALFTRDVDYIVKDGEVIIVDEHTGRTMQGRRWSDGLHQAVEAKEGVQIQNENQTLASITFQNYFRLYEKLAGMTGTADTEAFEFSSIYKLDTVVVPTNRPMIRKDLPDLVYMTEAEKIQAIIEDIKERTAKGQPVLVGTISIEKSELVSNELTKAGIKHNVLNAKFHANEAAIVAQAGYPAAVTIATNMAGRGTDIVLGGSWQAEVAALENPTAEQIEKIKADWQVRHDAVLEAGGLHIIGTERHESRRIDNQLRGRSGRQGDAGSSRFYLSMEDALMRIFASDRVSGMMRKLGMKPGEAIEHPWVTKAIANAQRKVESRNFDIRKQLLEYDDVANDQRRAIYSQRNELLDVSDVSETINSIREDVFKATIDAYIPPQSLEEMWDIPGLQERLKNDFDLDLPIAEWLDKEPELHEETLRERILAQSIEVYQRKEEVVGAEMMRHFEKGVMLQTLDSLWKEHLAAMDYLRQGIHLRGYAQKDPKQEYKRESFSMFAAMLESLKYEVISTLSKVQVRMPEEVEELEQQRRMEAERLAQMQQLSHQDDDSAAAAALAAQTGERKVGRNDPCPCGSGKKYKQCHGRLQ

Row | SMILES | Percent Effect [1] [%] | Percent Effect [2] [%] | Percent Effect [3] [%] | Percent Effect (Trypanosoma cruzi) [%] | Percent Effect [4] [%] | Percent Effect [5] [%] | Percent Effect (Homo sapiens) [%] | Percent Effect [6] [%] | Percent Effect [7] [%] | Percent Effect [8] [%]
1 | c1cnn(CCNCc2csc(-c3ccsc3)n2)c1 | -6.54 | -12.8 | -10.8 | -5.92 | -1.23 | 20.6 | 24.6 | -6.22 | -1.21 | 0.287
2 | c1ncn(CC2CN(Cc3noc(C4CC4)n3)CCO2)n1 (stereo not given) | -7.36 | 2.67 | 2.48 | -1 | -3.55 | -1.1 | 15.2 | -1.58 | 0 | -8.55
3 | CCn1ncc(NC(=O)c2cc(C3CC3)nc3c2c(C)nn3C)c1C | -5.7 | 20 | -4.48 | 3.75 | -2.21 | 22 | 14.6 | 2.12 | 15 | -28.1
4 | O=C(Nc1nnc(C2CC2)s1)NC1CCN(Cc2ccccc2)C1 (stereo not given) | -5.17 | 12.8 | -8.9 | -2.35 | 0.82 | 4.01 | 43.6 | 0.478 | 10.8 | -0.956
5 | COc1ccc(C2CC(=O)Nc3c2nc2n3CCCC2)cc1O (stereo not given) | -3.09 | 2.7 | 6.46 | -2.04 | 7.34 | 22.6 | 23.4 | 1.6 | 14.6 | -3.18
6 | COc1ccc(CNCc2ccnc(N3CCOCC3)c2)cc1OC | -2.27 | 33.3 | -6.8 | 5.16 | -8.61 | 10.7 | 11.3 | 6.22 | 20.5 | -7.91
7 | CC(NC(=O)CCn1cncn1)c1nnc2n1CCCCC2 (stereo not given) | -3.71 | 20.8 | 8.71 | 5.04 | 10.4 | 1.93 | 17.2 | 3.92 | 18.8 | -8.72
8 | CS(=O)(=O)NCc1cc2n(n1)CCCN(Cc1cccc(C#N)c1)C2 | -4.38 | 8.11 | 22.8 | 7.47 | 10.8 | 13 | 18.6 | 7.98 | 19.5 | 88
9 | CCN1CCN(CC(C)(O)c2cccc(C(F)(F)F)c2)CC1 (stereo not given) | -5.15 | 5.2 | 14.6 | -3.92 | -3.48 | 0.175 | -14.6 | 2.94 | -2.35 | -0.754
10 | CCOCC1CN(Cc2ccc(OC)cc2)Cc2nn(C)cc21 (stereo not given) | -9.46 | 3.9 | 2.27 | -1.46 | 0.405 | 9.62 | 15.7 | 2.63 | 2.56 | 0.496
11 | O=C(NCCn1ccnc1)N1CCN(Cc2cccs2)CC1 | 2.19 | 18.2 | -6.1 | -9.14 | 2.66 | 21.9 | 12.6 | 4.9 | 16.5 | -9.63
12 | O=C(NCc1cc[nH]n1)N(CCCO)C1CCc2ccccc21 (stereo not given) | -1.28 | 8 | -0.45 | 0 | -1.77 | 2.29 | 1.81 | 3.68 | 2.56 | -7.56
13 | Cc1cn2c(n1)CCC(NC(=O)c1cc(Br)cn1C)C2 (stereo not given) | -8.37 | 0 | 0.858 | -3.41 | -1.33 | 8.23 | 12.4 | -1.58 | 0 | -4.6
14 | Cc1cc(S(=O)(=O)N2CCc3ccc(F)cc32)cc(C(=O)O)c1C | -5.32 | 0 | 7.12 | -1.81 | -3.99 | 6.87 | -3.81 | -15.3 | -28.2 | -9.5
15 | Cc1noc(C)c1C(=O)N1CC[C@H]2C[C@@H](c3ccncn3)O[C@@H]2C1 | -7.73 | 6.49 | 0.544 | -1.46 | -2.43 | 11.7 | -4.26 | 5.79 | 15.4 | -2
16 | CN(C)CC1CN(Cc2ccc3c(c2)OCO3)Cc2nccn2C1 (stereo not given) | -10.1 | -42.9 | 7.99 | 0.682 | -3.64 | 5.56 | 12.4 | 0.526 | 0 | -1.33
17 | c1ccc(CCNC2CCc3ncnn3C2)nc1 (stereo not given) | -0.356 | 18.2 | -2.1 | -0.373 | -1.84 | 11.8 | 8.49 | 11.8 | 23.5 | -9.93
18 | CN1CC(c2ccccc2)CC12CCN(C(=O)c1c(Cl)cnn1C)CC2 (stereo not given) | -3.22 | 5.41 | 9.49 | 8.05 | 10.8 | 10.3 | -5.06 | 5.85 | 14.6 | -3.11
19 | O=C(NCCn1ccnc1)N1CCN(c2nccs2)CC1 | -0.752 | 15.6 | -5.93 | -7.28 | 4.71 | 18.2 | 6.33 | 2.94 | 7.06 | -11.9
20 | O=C(NCCN1CCCCC1)c1ccoc1 | -6.92 | 7.79 | -0.674 | -7.28 | -2.66 | 4.21 | 14.7 | -2.94 | 0 | -4.75
21 | Cc1noc(C(C)C)c1C(=O)NCCCOC(C)C | 0.204 | 2.6 | 15.3 | 0.373 | -2.25 | 6.67 | -3.84 | 0.98 | 9.41 | -6.89
22 | CC(C)c1cc(NC(=O)CN2CCC(N3CCNC3=O)CC2)on1 | -2.95 | 15.6 | 8.63 | -6.16 | 1.02 | 0.877 | 23.3 | 5.88 | 11.8 | -7.14
23 | CC(C)(C)c1cn2nc(N3CCCC3Cn3cncn3)sc2n1 (stereo not given) | 0.788 | 17.9 | -6.25 | 2.72 | 6.15 | 17.1 | 12.8 | 3.35 | 20.5 | -6.04
24 | CNC(=O)CN(C)c1nc(-c2ccncc2)nc2c1CCN(C(C)=O)C2 | -7.13 | 0 | 0.927 | -1.07 | 2.45 | 9.59 | -4.34 | 1.6 | 7.32 | -3.67
